MITF inhib = inhibitors of MITF, primary screen, MITF inhibitor project, cell-based, luminescence; TRPM1 promoter luciferase, 24 h; inhibition, % (no concentration beside the values); actives 0.28% (n = 37,000); in the data active = inhibition above about 85%;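 also: human melanocyte line stably carrying TRPM1 promoter luciferase reporter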
PD-1 reverse act = activators reversing PD-1 mediated T-cell inhibition, primary screen, luminescence, primary human CD4 T cells, PD-L1 beads; CellTiter-Glo 96 h; activation, % (concentration not given with the values); 29,000 tested, under 10 active; call rule not given here;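 also: 0% = median vehicle wells and 100% = positive control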
Hedgehog inh = Hedgehog pathway signaling inhibitors, primary screen, luminescence, Shh-LIGHT2 cells, Gli-luciferase | Shh-LIGHT2 Gli-luciferase reporter, 30 h | inhibition, % (test concentration not listed) | actives 2.1% (n = 22,000);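 active = mean inhibition across valid replicates above about 65%, limit read from the data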;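 also: pathway switched on by Shh-conditioned medium diluted 1 in 25 in low serum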
NOMO-1 viab = NOMO-1 AML cell viability reduction, primary screen, STK33 inhibitor project, CellTiter-Glo luminescence | NOMO-1 AML viability, 72 h | inhibition, % (no concentration beside the values) | actives 7.5% (n = 37,000) | AID 2330, 2010; in the data active = inhibition above about 80%
* hit, by the source's call; x = no result given. An excerpt weighted towards active compounds, which were near 7.9% of everything screened.

SMILES	MITF inhib	PD-1 reverse act	Hedgehog inh	NOMO-1 viab
O=C(COc1ccc(C(=O)Nc2ccccc2Cl)cc1)Nc1cc(Cl)cc(Cl)c1	20	0	x	16
CC(O)c1nc2ccccc2n1CCOc1ccc(F)cc1 (stereo unspecified)	1	x	x	11
COc1ccc2c(c1OC)C(=O)O[C@@H]2[C@H]1c2c(cc3c(c2OC)OCO3)CCN1C	-20	1	43	31
CC1=CC(C)C2(COC(=O)Nc3ccccc3)COC(c3cccnc3)C1C2C (stereo unspecified)	53	0	92*	105*
COc1ccc(NC(=O)CSc2nnc(N)s2)cc1Cl	-19	x	x	-11
C[C@H]1CN([C@@H](C)CO)C(=O)c2cc(NC(=O)Nc3ccccc3)ccc2O[C@@H]1CN(C)Cc1ccc(Cl)c(Cl)c1	-2	1	x	18
O=C(CN1CC(=O)Oc2ccccc21)Nc1ccc(O)cc1	-10	-4	27	111*
CCn1c(SCC(=O)Nc2ccccc2OC)nnc1-c1c[nH]c2ccccc12	4	x	x	-24
C[C@@H]1CN([C@@H](C)CO)C(=O)c2cccc(NC(=O)Nc3ccc(C(F)(F)F)cc3)c2O[C@H]1CN(C)C(=O)Nc1cccc2ccccc12	40	-4	-150	106*
Cc1sc2ncnc(SCC(=O)Nc3ccccc3[N+](=O)[O-])c2c1C	6	0	x	5
COc1ccc(Br)cc1C(Nc1ccccn1)c1cc(Cl)c2cccnc2c1O (stereo unspecified)	51	x	x	114*
COc1ccc(NC(=O)Nc2ccc3c(c2)CC(=O)N([C@@H](C)CO)C[C@@H](C)[C@@H](CN(C)Cc2ccc(Oc4ccccc4)cc2)O3)cc1	14	x	28	60
Cc1cc(C(=O)Nc2cccc3c2O[C@@H](CN(C)Cc2ccc(Oc4ccccc4)cc2)[C@H](C)CN([C@H](C)CO)C3=O)n(C)n1	42	-3	69*	89*
C[C@H](CO)N1C[C@H](C)[C@@H](CN(C)S(=O)(=O)c2ccccc2)Oc2c(NC(=O)Nc3ccc(C(F)(F)F)cc3)cccc2C1=O	-3	0	-16	34
COc1ccc(OC)c(NC(=O)CSc2nc(C)cc(=O)[nH]2)c1	5	x	x	4
COc1cc(C2C3=C(CCCC3=O)Nc3[nH]c(=O)[nH]c(=O)c32)cc(OC)c1OC (stereo unspecified)	-11	0	23	22
CCc1ccccc1NC(=O)CN(C)S(=O)(=O)c1ccc2ccccc2c1	12	1	x	-5
Fc1ccc(N(Cc2nc3ccccc3[nH]2)Cc2nc3ccccc3[nH]2)cc1	2	x	x	100*
COc1ccc(C(Nc2ccccn2)c2cc(Cl)c3cccnc3c2O)cc1[N+](=O)[O-] (stereo unspecified)	45	x	x	113*
C[C@@H]1CN([C@H](C)CO)C(=O)Cc2cc(NC(=O)Cc3cn(C)c4ccccc34)ccc2O[C@@H]1CN(C)Cc1ccccc1	24	-3	23	107*
C[C@H](CO)N1C[C@H](C)[C@H](CN(C)Cc2ccc(Cl)c(Cl)c2)Oc2ccc(NS(=O)(=O)c3ccc(F)cc3)cc2C1=O	-4	0	-1	22
COc1ccc(S(=O)(=O)Nc2ccc3c(c2)C(=O)N([C@@H](C)CO)C[C@@H](C)[C@@H](CN(C)Cc2ccc(Oc4ccccc4)cc2)O3)cc1	60	x	x	113*
COc1ccc(C(NC(=O)c2cccnc2)c2cc(Cl)c3cccnc3c2O)cc1OC (stereo unspecified)	53	x	x	109*
Cc1ccc(S(=O)(=O)Nc2ccc3c(c2)CC(=O)N([C@H](C)CO)C[C@@H](C)[C@@H](CN(C)Cc2ccc(C(=O)Nc4ccccc4N)cc2)O3)cc1	0	0	x	107*
CC(C)(C)c1ccc(OCC(O)Cn2cnc3ccccc32)cc1 (stereo unspecified)	30	x	x	93*
SMILES	MITF inhib	PD-1 reverse act	Hedgehog inh	NOMO-1 viab
COC(=O)c1ccc(C(=O)OC)cc1	-9	1	-9	20
C[C@@H]1CN([C@@H](C)CO)C(=O)c2cc(NC(=O)Nc3ccc(C(F)(F)F)cc3)ccc2O[C@H]1CN(C)Cc1ccccc1	-16	-3	28	96*
Cn1c(SCC(=O)Nc2cccc(F)c2)nnc1-c1ccc(Cl)cc1	16	1	x	7
C[C@@H]1CN([C@H](C)CO)C(=O)Cc2cc(NC(=O)NC3CCCCC3)ccc2O[C@@H]1CN(C)Cc1ccncc1	-5	-1	-26	10
C[C@@H]1CN([C@@H](C)CO)C(=O)c2cccc(NC(=O)Nc3ccc(C(F)(F)F)cc3)c2O[C@@H]1CN(C)Cc1ccc2c(c1)OCO2	-2	-2	8	106*
C[C@@H]1CN([C@H](C)CO)C(=O)c2cc(NC(=O)Nc3ccc(C(F)(F)F)cc3)ccc2O[C@@H]1CN(C)Cc1ccccc1	-5	-1	x	89*
COc1ccc2c(c1OC)C(=O)N1c3ccccc3N=C(c3ccc(Br)cc3)CC21 (stereo unspecified)	4	-2	14	34
C[C@@H]1CN([C@H](C)CO)C(=O)c2cccc(NC(=O)Nc3ccc(F)cc3)c2O[C@H]1CN(C)Cc1ccc(C(F)(F)F)cc1	38	-5	22	83*
C[C@@H]1CN([C@H](C)CO)C(=O)Cc2cc(NC(=O)Nc3ccc(C(F)(F)F)cc3)ccc2O[C@H]1CN(C)C	-15	3	21	-9
C=C1C(=O)O[C@H]2C[C@H](C)[C@@H]3CC(=O)C(C)=C3C[C@H]12	13	-9	11	117*
COc1ccc(OC)c(NC(=O)c2ccc(CSc3ncnc4nc[nH]c34)cc2)c1	33	1	68*	42
COc1ccc(S(=O)(=O)NCc2ccccc2)cc1-c1nnc2c3ccccc3c(C)nn12	36	x	x	116*
O=C(O)CCNC(=O)c1ccco1	2	1	x	19
Cc1ccc2c(c1)c1c(n2CC(O)CN2CCOCC2)C(=O)CCC1 (stereo unspecified)	1	1	x	2
CCOC(=O)c1nonc1N	-12	0	-7	-16
CSc1ccccc1NC(=O)CN(C)S(=O)(=O)c1c(C)cc(C)cc1C	-4	-3	x	3
CCC(=O)Nc1nonc1-c1nc2ccccc2n1Cc1cc(OC)ccc1C	40	-4	x	130*
COC(=O)Nc1nc2ccc(C(=O)c3ccccc3)cc2[nH]1	30	x	42	110*
COC(=O)Nc1nc2ccc(C(=O)c3cccs3)cc2[nH]1	7	-23	62	94*
